Screens (PubChem BioAssay)
TSHR antagonist: antagonists of human thyroid stimulating hormone receptor | P16473 | TSHR-expressing cells, TSH-stimulated cAMP HTRF, 2 h; stronger effect = lower value | activity change, negative = inhibition, % at 11.5 µM | hit rate 0.2% among 330,000 | AID 504810;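 active = activity change below a set negative limit, meaning inhibition stronger than a set level, cut at about -70% in these data; inconclusive = activity change between two set negative limits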; note: % is set by controls: 0 for no effect and ±100 for the full control effect
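Freshly harvested TSHR cells receive pin-tooled compound, then EC80 TSH at 4nM final. After 2 hours at 37 deg C, antibody in lysis buffer and cAMP-d2 are added; 30 minutes at ambient temperature precede the HTRF read.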
PLK1 PBD block: inhibitors of human PLK1 polo-box domain binding. Potency, µM, for the others: max response, negative = inhibition, usual class: inhibitors. hit rate 2.8% among 360,000. AID 720504. P53350. Plk1 PBD binding of FITC phosphopeptide, fluorescence polarization; note: potency is the fitted concentration of half-maximal effect; series mostly up to about 57 µM; % is set by controls: 0 for no effect and ±100 for the full control effect; nearly all actives have a fitted effect of over 65% in size
uPA surface inh: inhibitors of cell surface uPA generation; cell surface uPA generation assay, qHTS; Potency, µM (series often up to 38.3 µM), without a hit: top-dose activity change, negative = inhibition, most hits filed as inhibitors; hit rate 0.31% among 330,000; AID 540303; active = well fitted inhibition curve with a large enough effect; inconclusive = small, poorly fitted or top-dose-only effect; inactive = no such curve, though single readings can be large or run the other way; tested in mouse RAW 264.7 cells; note: potency is the fitted concentration of half-maximal effect; % is set by controls: 0 for no effect and ±100 for the full control effect; nearly all actives have a fitted effect of over 55% in size
VDR inhibitor: inhibitors of human vitamin D receptor; Potency, µM, without a hit: max response, negative = inhibition, usual class: inhibitors; hit rate 0.93% among 400,000; AID 504847; P11473; VDR-SRC2-3 peptide fluorescence polarization, 2 h; note: potency is the fitted concentration of half-maximal effect; % is set by controls: 0 for no effect and ±100 for the full control effect
Target sequence (P11473 whole entry, looked up): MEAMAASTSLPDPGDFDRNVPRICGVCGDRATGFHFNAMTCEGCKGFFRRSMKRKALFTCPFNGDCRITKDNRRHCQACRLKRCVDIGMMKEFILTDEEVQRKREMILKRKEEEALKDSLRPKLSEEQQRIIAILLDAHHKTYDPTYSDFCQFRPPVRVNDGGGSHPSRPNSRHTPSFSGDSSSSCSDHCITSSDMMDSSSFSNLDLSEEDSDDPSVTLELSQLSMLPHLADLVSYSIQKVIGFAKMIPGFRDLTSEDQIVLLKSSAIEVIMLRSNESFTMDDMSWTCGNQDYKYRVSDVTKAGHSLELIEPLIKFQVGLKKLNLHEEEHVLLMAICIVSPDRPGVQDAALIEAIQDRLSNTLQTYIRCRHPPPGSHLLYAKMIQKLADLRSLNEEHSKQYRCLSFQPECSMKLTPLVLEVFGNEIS
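Fluorescence polarization assay measuring small-molecule disruption of VDR binding to the coregulator peptide SRC2-3. Compounds were pin-transferred (23 nl) into the reagent mix and incubated 2 h at room temperature before reading.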
TSG101-PTAP inh: blocks PTAP/TSG101 interaction to inhibit HIV-1 budding. Potency, µM (top dose mostly 115 µM), for the others: top-dose activity change, negative = inhibition, most hits filed as inhibitors. Fluorescence polarization, FITC-PTAP peptide / Tsg101 binding. AID 493005. 340,000 tested, under 10 active; active = well fitted inhibition curve with a large enough effect in the main read-out, with a control signal flat, not every such curve was filed as active; inconclusive = small, poorly fitted or top-dose-only effect, or effect the other way, or a change in a side signal; inactive = no such curve, though single readings can be large or run the other way; note: potency is the fitted concentration of half-maximal effect; % of control where 0% means no effect
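FP read-out: FITC-PTAP peptide, 50 nM final, binding Tsg101 binding domain, 10 uM final; 20 min, r.t.; 10 mM HEPES pH 7.5, 0.15 M NaCl, 0.01% Tween 20, 3 mM EDTA, 0.1 mM TCEP.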
Numbers without * were called inactive; ? = inconclusive; nt = not tested or not shown. An excerpt weighted towards active compounds, which were near 3.1% of everything screened. Unless noted, calls come from the whole dose curve; as a rule, active = well fitted curve in the direction sought with a large enough effect; inconclusive = small, poorly fitted or top-dose-only effect, or another doubt; inactive = no such curve, though single readings can be large; an effect the other way counts as inactive or inconclusive.

SMILES	TSHR antagonist	PLK1 PBD block	uPA surface inh	VDR inhibitor	TSG101-PTAP inh
O=c1[nH]c(=S)n(-c2ccccc2F)c(O)c1C=Nc1ccc(N2CCOCC2)cc1	-24.0	-14.8%	-14.6%	-1.5%	?
CCCCC/C=C\C/C=C\CCCCCCCCCC(=O)NCCc1ccc(O)c(O)c1	nt	nt	nt	-1.9%	nt
O=C1NC(=S)NC(=O)C1=Cc1c(Cl)cccc1Cl	nt	4.74µM*	0.9%	15.8µM*	-5.0%
O=C1NC(=S)NC(=O)C1c1ccccc1	nt	23.8µM*	2.6%	?	-6.2%
CC1C(=O)OC2C1CC[C@@]1(C)C=CC(=O)[C@@]3(C)O[C@@]213 (some centres undefined)	nt	nt	nt	17.6%	nt
CCN(CC)C(=O)c1ccc(NC(=O)Nc2ccccc2F)cc1	6.1	3.2%	4.47µM*	-9.9%	-2.5%
CC1=NN(c2ccccc2)C(=O)C1/C=C1/C(=O)NC(=O)N(c2cccc(C)c2)C1=O (centres undefined)	-1.4	nt	nt	nt	nt
O=C1C(Cl)=C(N2CCOCC2)C(=O)N1c1ccccc1F	10.1	-13.4%	0.6%	14.1µM*	2.5%
CCOC(=O)c1cc(C)sc1/N=C/C1C(=O)NC(=S)NC1=O	-2.4	5.32µM*	-3.4%	?	7.9%
C[C@H](NC(=O)[C@@H](N)Cc1ccc(O)cc1)C(=O)NCC(=O)N(C)[C@@H](Cc1ccccc1)C(=O)N[C@H](CO)CCS(C)=O (some centres undefined)	nt	nt	nt	-1.4%	nt
C=CCc1c(C)[nH]c(=S)c(C#N)c1C	-7.5	23.8µM*	-2.7%	?	-5.0%
CN1CCCC2(CCN(C(=O)c3ccco3)CC2)C1	nt	nt	nt	0.7%	nt
CCn1cc(C(=O)c2cccs2)c2ccccc21	5.3	-1.3%	nt	17.4%	-5.8%
CC(C)=CCCC1(C)C=Cc2c(O)c3c(c(CC=C(C)C)c2O1)OC12C(CC4CC1C(C)(C)OC2(C/C=C(/C)C(=O)O)C4O)C3=O (centres undefined)	nt	nt	nt	50.1µM*	nt
CN(C)C(=S)SC(=S)N(C)C	nt	nt	nt	28.2µM*	nt
CC(=O)N(C)c1ccc(OCC(O)CN(c2ccccc2C)S(=O)(=O)c2ccc(C)cc2)cc1 (centres undefined)	-7.7	4.6%	?	16.5%	-0.2%
O=C1NC(=S)N/C1=C/c1cccc2ccccc12	-1.5	1.7%	?	13.1%	-3.7%
COc1ccc(/C=C2/C(=O)NC(=O)N(c3ccc(C)c(C)c3)C2=O)cc1CN1C(=O)c2ccccc2C1=O	2.0	4.23µM*	-11.9%	50.1µM*	-4.4%
CCN1C[C@@]2(COC)CC[C@H](O)[C@@]34[C@@H]2C[C@@H]([C@@H]13)[C@]1(O)C[C@@H](OC)C2C[C@H]4[C@H]1[C@H]2OC(C)=O	nt	nt	nt	1.6%	nt
COC(=O)C12CC3=C[C@H](CC3=O)Cc3ccccc3[C@@H]1CNC2=O (some centres undefined)	nt	nt	nt	2.5%	nt
CC[C@]1(c2cccc(O)c2)CCCCN(C)C1	nt	nt	nt	4.8%	nt
O=C(O)CF	nt	nt	nt	1.6%	nt
C=C1CC2C(CC[C@]3(C)C(=O)CCC23)[C@]2(C)C=CC(=O)C=C12 (some centres undefined)	nt	nt	nt	-10.7%	nt
Cn1cnc([N+](=O)[O-])c1Sc1ccc([N+](=O)[O-])cc1	4.1	10.6µM*	nt	-27.8%	-0.6%
O=c1[nH]c(=O)n(CCC2=CCCCC2)c(O)c1/C=N/Nc1cccc2ccccc12	1.9	33.6µM*	1.4%	?	-3.4%
CC/C(=C\C=C\[C@@H]1C=C[C@@H]2CCC[C@H]2[C@@H]1C(=O)c1ccc[nH]1)[C@@H]1O[C@@H]([C@@H](C)C(=O)O)CC[C@@H]1C	-72.2*	?	-11.3%	1.7%	-18.3%
COC(=O)[C@@H]1[C@@H](C(=O)OC)C2(c3ccccc3-c3ccccc32)N(c2ccc(Cl)cc2)N1C#N	-33.2	-18.0%	-10.8%	?	-4.9%
